VACV mCherry inh = qHTS for Stage-Specific Inhibitors of Vaccinia Orthopoxvirus: mCherry Reporter Primary qHTS; Vaccinia virus mCherry reporter infection, fluorescence; AID 720579, 2013; 310,000 compounds, 0.63% hits; Potency, µM (series often up to 36.5 µM), for inactives: top-dose activity change, negative = inhibition, usual class: inhibitors; calls by dose curve; tested in A549 cells; also: potency is read from the fitted curve at half-maximal effect; nearly all actives have a fitted effect of over 35% in size
HCMV antiviral = qHTS Assay for inhibitors of the human cytomegalovirus (HCMV); HFF cells, HCMV-luciferase reporter, 72 h; hits give low values; activity change, negative = inhibition, % at 57.5 µM; 410,000 compounds, 4.5% hits; in the data active = activity change below about -60%; inconclusive = no clear call, values can overlap the other calls; inactive = above about -39%
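Steps: HFFs plated, 16 h 37C; compounds added; HCMV-luciferase added to MOI 1 PFU/cell; 72 h 37C; OneGlo reagent, 5 min room temperature; luminescence read, normalized to controls.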
FMDV inh = High Throughput Screening for Foot and Mouth Disease Virus Antivirals; FMDV antiviral cell-based qHTS; Potency, µM (highest dose often 57.9 µM), inactives show top-dose activity change, negative = inhibition, usual class: inhibitors; 410,000 compounds, 1.2% hits; AID 1159524, 2015; calls by dose curve; tested in HEK293T cells; also: read-out not given here; potency is read from the fitted curve at half-maximal effect; nearly all actives have a fitted effect of over 45% in size
VACV Venus inh = qHTS for Stage-Specific Inhibitors of Vaccinia Orthopoxvirus: Venus Reporter Primary qHTS; Vaccinia virus Venus reporter expression, fluorescence; Potency, µM (doses to about 36.5 µM), without a hit: at the top dose activity change, negative = inhibition, most hits filed as inhibitors; 330,000 compounds, 0.46% hits; AID 720580, 2013; calls by dose curve; tested in A549 cells; also: potency is read from the fitted curve at half-maximal effect; nearly all actives have a fitted effect of over 30% in size
LASV entry inh = qHTS for Inhibitors of binding or entry into cells for Lassa Virus; AID 540256, 2011; Potency, µM (series often up to 37.9 µM), for the others: at the highest dose activity change, negative = inhibition, hits mostly inhibitors; Lassa virus pseudotype entry inhibition, cell reporter; 300,000 compounds, 1.2% hits; calls by dose curve; tested in HEK293 cells; also: potency is read from the fitted curve at half-maximal effect; nearly all actives have a fitted effect of over 50% in size
MARV entry inh = qHTS for inhibitors of binding or entry into cells for Marburg Virus | Marburg virus pseudotyped entry inhibition, cell reporter | 300,000 compounds, 1.8% hits | Potency, µM (top dose mostly 37.8 µM), inactives show top-dose activity change, negative = inhibition, usual class: inhibitors | AID 540276, 2011; calls by dose curve; tested in HEK293 cells; also: potency is read from the fitted curve at half-maximal effect
Numbers without * were called inactive; i = inactive; ? = inconclusive; · = no result given; ! = not active in a repeat; [ ] = dose if it differs, or a comment. Compounds with a hit are over-represented: about 6.5% of the library has one in this group of screens. % is scaled to controls: 0 for no effect and ±100 for the full control effect.

SMILES	VACV mCherry inh	HCMV antiviral	FMDV inh	VACV Venus inh	LASV entry inh	MARV entry inh
CCCCn1nnnc1C(c1cc2ccccc2o1)N1CCN(c2cc(C)nc3ccccc23)CC1 (centres undefined)	-19%	-103*	-17%	-12%	·	·
COc1ccccc1NC(=O)c1c(N=Cc2c(O)ccc3ccccc23)cnn1C	?	-89*	?	-26%	?	?
COc1cccc(C(C2=C(O)CC(C)(C)CC2=O)C2C(=O)CC(C)(C)CC2=O)c1 (centres undefined)	-14%	-65*	-13%	-13%	?	23%
Cc1cc(N2CCN(S(=O)(=O)c3ccc(Cl)cc3)CC2)c2ccccc2n1	?	-87*	·	?	16µM*	?
Cc1[nH]n(-c2ncc(-c3ccccc3)s2)c(=O)c1C(c1ccc(Cl)cc1)C(C#N)C#N (centres undefined)	-19%	-2	20µM*	-13%	7%	14%
CC(C)CCn1c(N2CCC(C(N)=O)CC2)nc2c1c(=O)[nH]c(=O)n2C	1%	-94*	-18%	4%	14%	-11%
CC(C)C(=O)N1CCN(c2ccccc2NC(=O)c2ccc([N+](=O)[O-])o2)CC1	11µM*	-73*	0%	?	-24%[46.1 µM]	-26%[46.1 µM]
O=C1c2cccc3c(N4CCCCC4)ccc(c23)C(=O)N1CCO	-2%	17	6%	10%	?	?
O=C1CCC(C(=O)OCC(=O)c2ccccc2)N1 (centres undefined)	-8%	34	16%	0%	25%	?
CCOc1c(Br)cc(CNc2ccc3c(c2)OCCO3)cc1OC	?	-82*	25µM*	?	-7%	?
CSc1nnc(-c2cccc(NC(=S)NN)c2)o1	i	-66*	4%	-12%	·	·
COc1ccc([C@H]2CC(=O)C[C@@H](CCn3cc(-c4ccccn4)nn3)O2)cc1	24%	18	-7%	4%	·	·
CN1CCN(C(=O)CCCN2C(=O)/C(=C/c3ccccc3)SC2=S)CC1	?	-94*	-13%	-1%	?	?
CC1=NN(c2ccc(C)cc2)C(=O)/C1=C\C=C\c1ccccc1	-22%	-81*	28µM*	0%	10%	3%
CC(C)c1ccc(CN2C(=O)C(n3ccc4ccccc43)c3cc(F)ccc32)cc1 (centres undefined)	·	3	·	·	·	·
COc1ccc(-n2nc3c(N4CCC(C(=O)NCc5ccccc5C)CC4)nnc(C)c3c2C)cc1	-12%	?	-11%	?	?	?
COc1cccc(CN(C)C(=O)c2cccc(NC(=O)CC3SC(N4CCCCC4)=NC3=O)c2)c1OC (centres undefined)	·	-24	?	·	·	·
C/C(=N\NC(=O)C1COc2ccccc2O1)c1ccccn1 (centres undefined)	4.5µM*	-102*	-3%	?	11µM*	?
Cn1ncc2c(O/N=C(\N)c3ccc(C(C)(C)C)cc3)ncnc21	i[7.34 µM]	·	14µM*	-12%[7.34 µM]	?	?
Nc1c(N(Cc2ccccc2)C(=O)COc2ccc(F)cc2)c(=O)[nH]c(=O)n1Cc1ccccc1	-5%	5	-4%	-22%	-2%	-17%
Cc1ccc(-c2csc3ncnc(Sc4nnc(CN5CCCCCC5=O)o4)c23)cc1	·	-70*	14µM*	·	?	?
O=C(NCCc1ccccc1)c1coc(=O)c(Br)c1	-27%	27	?	-21%	-21%[46.1 µM]	?
Cc1ccc(C)c(NC(=O)CCc2ccc(C)o2)c1	·	-14	-4%	·	·	·
c1ccc(-c2ccccc2OCCN2CCCC2)cc1	i	6	-2%	-3%	-28%[46.1 µM]	?
C[C@@H]1CN([C@H](C)CO)C(=O)CCCn2nncc2CO[C@H]1CN(C)Cc1ccc(Cl)c(Cl)c1	-9%	7	-23%	-20%	·	·
SMILES	VACV mCherry inh	HCMV antiviral	FMDV inh	VACV Venus inh	LASV entry inh	MARV entry inh
CC(=O)c1[nH]c(C)c(C(=O)NCc2ccc(Cl)cc2)c1C	-29%	-94*	?	-29%	21%[46.1 µM]	·
O=C(CSc1ccc2nnc(CCNC(=O)c3ccccc3)n2n1)NCCc1ccccc1	·	34	-4%	·	·	·
COC(=O)[C@@H]1CC[C@H](C)[C@@H](c2ccc(C)cc2)N1C(=O)c1ccc(/C=N/OC[C@H]2O[C@H](c3ccccc3)C=C[C@@H]2Oc2ccc(OC)cc2)cc1	·	·	·	·	·	-7%[14.2 µM]
Cc1ccc(Nc2nc3ccccc3[nH]2)nc1	?	-77*	?	?	?	?
COc1ccc(COC(=O)NNC(=O)c2ccc(OC)cc2)cc1	-4%	16	14%	-6%	1.3µM*	7%
C=C[C@H](CC(C)C)N(Cc1ccccc1)S(=O)(=O)N(Cc1ccc(OC)cc1)[C@H](C=C)CC(C)C	i	-9	?	-8%	·	·
Cn1cnc([N+](=O)[O-])c1S(=O)(=O)Oc1ccccc1	-14%	43	25µM*	-7%	?	?
O=C(Nc1ccc(Cl)cc1)Nc1ccc(S(=O)(=O)Nc2ncccn2)cc1	·	?	-3%	·	·	·
CSc1ccc(CN(C)C(C)C(=O)NCC2CCCCC2)cc1 (centres undefined)	-21%	2	-6%	-7%	16%[46.1 µM]	11µM*
O=C(C1CN(C(=O)c2cc3ccccc3o2)c2ccccc2O1)N1CCCCC1 (centres undefined)	i	-27	-7%	-15%	·	·
CC1(C)CC(=O)C=C(C#CC2CC2)C1	·	3	·	·	·	·
O=C1C=C(NCc2ccccc2)c2ccccc2C1=O	?	-84*	-16%	11µM*	?	?
CC(=O)N(c1ccccc1)C1CC(C)N(C(=O)c2ccccc2)c2ccccc21 (centres undefined)	i	-38	?	-22%	-22%	?
CN(C(=O)c1cccc(NC(=O)Cc2ccc(NC(=O)C3CCN(C(=O)C4CCC4)CC3)cc2)c1)C1CCC1	i	2	-19%	-21%	·	·
CC(C)c1c(O)ccc2c1CC[C@H]1C(C)(C)CCC[C@]21C	-23%	13	?	?	·	·
CN(CCO)C[C@H](O)Cn1cnc2c1c(=O)n(C)c(=O)n2C (tested in a mixture with another compound)	·	·	·	·	·	-17%
Cc1cccc(NC(=O)CSc2nc3ccc(NC(=O)COc4ccc(Cl)cc4)cc3s2)c1	-1%	-24	?	-23%	1%[46.1 µM]	-17%[46.1 µM]
NC(C(=O)O)C(O)c1ccc(O)c(O)c1 (centres undefined)	·	·	·	·	?	1.3µM*
O=C(/C=C/c1ccccc1)Nc1nc(-c2cccs2)ns1	-1%	32	-1%	-7%	15%[46.1 µM]	-2%[46.1 µM]
Cc1cc2c(c(-c3ccc(Cl)cc3)c1)OC(CNC(=O)CCC(=O)N(C)C)C2 (centres undefined)	-17%	·	-1%	-15%	·	·

Bioassay records (PubChem BioAssay)
